Compound activity as filed in PubChem BioAssay.
DT40 TDP1 CPT = DT40-hTDP1 cell growth loss with CPT | chicken DT40 Tdp1-/-;hTDP1 cells + 20 nM CPT, ATP luminescence, 48 h | Potency, µM (doses to about 46.2 µM), for the others: top-dose activity change, negative = growth inhibition, most hits filed as inhibitors | 420,000 tested, 12% active; also: potency is read from the fitted curve at half-maximal effect; nearly all actives have a fitted effect of over 55% in size
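Chicken DT40 Tdp1-/- cells stably complemented with human TDP1 were seeded at 400 cells/well in medium containing 20 nM camptothecin, exposed to pin-transferred compounds, and grown at 37 °C for at least 48 hr. Viability was read as ATP luminescence.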
HT1080-NT tox = kills 2HG-producing HT-1080-NT fibrosarcoma cells; HT-1080-NT fibrosarcoma viability, CellTiter-Glo ATP luminescence, 48 h; Potency, µM (series often up to 46.1 µM), without a hit: at the top dose activity, negative = less viability, hits mostly cytotoxic; 360,000 tested, 1.6% active; AID 686970;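 also: NT is the 2HG producing partner of a matched IDH1 knockdown line; potency is read from the fitted curve at half-maximal effect; 0% = DMSO-treated cells and -100% = media-only wells without cells; nearly all actives have a fitted effect of over 55% in size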
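Read-out is CellTiter-Glo luminescence after 10 minutes at room temperature, following 48 hours' compound treatment of HT-1080-NT cells (750 cells/well, RPMI, 5% FBS, 37 degrees C).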
HT1080 IDH1KD tx = HT-1080 IDH1 knockdown cell toxicity (counter line) | HT-1080 IDH1 knockdown viability, ATP luminescence, 48 h | Potency, µM (series often up to 46.1 µM), inactives show at the top dose activity, negative = toxicity, usual class: cytotoxic | 360,000 tested, 2% active | AID 686971;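 also: potency is read from the fitted curve at half-maximal effect; 0% = DMSO wells and -100% = cell-free medium wells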
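Assay cells: HT-1080 with IDH1 knockdown, 750 per well, RPMI/5% FBS. Exposure: 48 h at 37 °C following 2 h pre-incubation. Read: CellTiter-Glo luminescence; fitted concentration-response, curve class assigned.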
TDP1 cell noCPT = qHTS for Inhibitors of human tyrosyl-DNA phosphodiesterase 1 (TDP1): qHTS in cells in absence of CPT; DT40 Tdp1-/- hTDP1 cells, no CPT, ATP luminescence, 48 h; Potency, µM (series often up to 46.2 µM), without a hit: at the highest dose activity change, negative = growth inhibition, most hits filed as inhibitors; 420,000 tested, 15% active; AID 686978, 2013; also: potency is read from the fitted curve at half-maximal effect; nearly all actives have a fitted effect of over 55% in size
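Compound effects on proliferation are scored in DT40 Tdp1-/-;hTDP1 cells in the absence of CPT. ATP levels (CellTiter-Glo luminescence) are recorded after a ≥48 hr, 37 °C incubation.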
ELG1 DNA repair = blocks ELG1-dependent DNA repair in HEK293T cells; 330,000 tested, 2.3% active; HEK293T ELG1-luciferase reporter, luminescence, 16 h; DNA damage induced by 5-fluorouridine; Potency, µM (doses to about 46.1 µM), for inactives: at the top dose activity change, negative = inhibition, most hits filed as inhibitors; also: potency is read from the fitted curve at half-maximal effect; nearly all actives have a fitted effect of over 55% in size
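DMSO vehicle served as the neutral condition. Each well held 2,000 cells given 5-fluorouridine plus compound; after 16 hr at 37 °C/5% CO2, ONE-Glo was added and luciferase measured 30 min later.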
IL-1B inflam inh = blocks inflammasome-driven IL-1 beta release; activity change, % at 57.5 µM; 360,000 tested, 4.7% active; AID 743279; THP-1 LPS/ATP IL-1B secretion, AlphaLISA, 16 h; active compounds read low; in the data active = activity change below about -50%; inconclusive = mostly about -30% to -49%
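Secreted IL-1B measured by AlphaLISA bead assay after 16 h compound exposure of THP-1 cells; compounds (final up to 57.5 uM) added 1 h before LPS (250 ng/mL) and ATP (1.25 mM) stimulation; lower signal means less secretion.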
Starred values were filed as active, the others as inactive; u = inconclusive; x = not tested or not shown; [ ] = another dose, or the depositor's remark. Hits are enriched below; roughly 19% of the tested compounds scored in any of these assays. Unless noted, calls follow the shape of the dose curve; as a rule, active = well fitted curve in the direction sought with a large enough effect; inconclusive = small, poorly fitted or top-dose-only effect, or another doubt; inactive = no such curve, though single readings can be large; an effect the other way counts as inactive or inconclusive. Unless noted, % is scaled to controls: 0 for no effect and ±100 for the full control effect.

SMILES	DT40 TDP1 CPT	HT1080-NT tox	HT1080 IDH1KD tx	TDP1 cell noCPT	ELG1 DNA repair	IL-1B inflam inh
Cc1cc(C)c(OCC(=O)OCC(=O)NCc2ccco2)c(C)c1	-4%	6%	5%	-7%	x	28
COc1ccc(Cn2c(SCc3ccc(C(=O)NCc4cccs4)cc3)nc3cccnc32)cc1	u	x	x	-79%	x	x
COC(=O)c1ccc(S(=O)(=O)N(C2CCCCC2)C2CCCCC2)n1C	u	-1%	5%	23µM*	-8%	2
COc1cccc(NC(=O)CN(C)C(=O)c2c(C)noc2C)c1	-21%	-1%	5%	-9%	8%	7
CCOc1ccc(C(C)=O)cc1Cn1c(=O)oc2ccccc21	u	1%	-2%	u	-10%	-4
CCN(CC)C(=O)CSc1nnc(COc2cccc(C)c2)n1C	x	x	x	x	-10%	x
COC(=O)C12CC3CC(C1)CC(n1cnc(Cl)n1)(C3)C2	u	1%	4%	-16%	16%	8
Cc1cc(C)n(C(C)CC(=O)Nc2ccc(-c3ccno3)cc2)n1 (stereo not drawn)	-23%	-1%	11%	2%	4%	14
COc1ccccc1CNc1cc(-c2ccccc2C(F)(F)F)ncn1	1.3µM*	x	x	1.5µM*	x	x
O=C(NCCCN1CCN(c2ccccc2)CC1)c1nnc(Cc2c(F)cccc2Cl)o1	23µM*	x	x	21µM*	x	x
CCOC(=O)[C@]12CCCC=C1N(Cc1ccc(Cl)cc1Cl)C(=O)[C@H](CC(=O)NCc1cccc3ccccc13)C2	26µM*	-22%	-20%	16µM*	x	u
COc1cc(/C=C/C(=O)N(C)CC(=O)Nc2ccccc2SC)cc(OC)c1OC	u	10%	9%	u	16µM*	14
O=C(NCCc1csc(-c2cccc(F)c2)n1)c1cccs1	u	x	x	16µM*	x	x
C[C@@H]1CC=C[C@H]2[C@H]1C(=O)N(Cc1ccccc1)[C@H]2c1ccc(F)c(Br)c1	x	x	x	x	3%	x
CC(C)(C)OC(=O)N1CCC(c2c(C(=O)N3CCN(c4ccc(Cl)cc4)CC3)cnn2-c2ccc(F)cc2F)CC1	u	x	x	16µM*	x	x
COc1ccc(S(=O)(=O)N2CCN(C(=O)Cc3ccsc3)CC2)cc1	-17%	3%	15%	u	2%	-6
Cc1ccc(-c2csc(NC(=O)c3c(C)noc3C)n2)cc1	u	-4%[9.24 µM]	0%	9.2µM*	-14%	-18
CCOC(=O)Cn1cc(/C=C(\C#N)C(=O)N2CCOCC2)c2ccccc21	0%	9%	9%	-11%	u	-95*
Cc1ccc(NC2=C(N3CCCCC3)C(=O)c3ccccc3C2=O)cc1	2.6µM*	u	u	2.3µM*	-23%	-68*
COc1ccc2c(c1)C(=NN)c1cc(OC)ccc1-2	16µM*	-15%	u	u	23%	-1
CCOc1ccccc1NC(=O)Nc1cccc(C(C)=O)c1	29µM*	-4%	-1%	-30%	-8%	-6
CC(NC(c1ccccc1)c1ccccc1)C(=O)N1CCCc2ccccc21 (stereo not drawn)	12µM*	-17%	-16%	10µM*	-7%	-5
COc1ccc(F)cc1-c1cc(C(=O)NCc2ccc(C(F)(F)F)cc2)[nH]n1	23µM*	u	u	16µM*	x	-10
COc1ccc(C)cc1NC(=O)C(=O)NCC(c1cccnc1)N1CCc2ccccc21 (stereo not drawn)	u	x	x	15µM*	x	x
Cn1c(SCc2c(F)cccc2Cl)nc2ccccc2c1=O	-25%	5%	7%	-27%	0%	0
SMILES	DT40 TDP1 CPT	HT1080-NT tox	HT1080 IDH1KD tx	TDP1 cell noCPT	ELG1 DNA repair	IL-1B inflam inh
COc1ccc(C(=O)N2CCN(c3nc(C4CC4)nc4sc(C)c(C)c34)CC2)cc1	u	-8%	-8%	21µM*	u	-65*
COc1ccccc1N=Nc1nc(-c2ccccc2)c(-c2ccccc2)[nH]1	18µM*	-17%	u	16µM*	23µM*	-14
O=C(Nc1ccccc1N1CCN(c2ccccc2)CC1)C12CC3CC(CC(C3)C1)C2	u	22%	11%	21µM*	-25%	8
COCCNC(=O)[C@H]1N2C(=O)c3ccccc3C2SC1(C)C (stereo partly drawn)	-5%	10%	5%	u	13%	7
Cc1cc(Cl)ccc1NNC(=O)c1cccs1	-3%	u	u	-10%	u	-11
CN(C)S(=O)(=O)c1cccc(NC(=O)COC(=O)CCSc2ccc(Cl)cc2)c1	18%	0%	2%	-16%	24%	40
FC(F)(F)c1cccc(N2CCCCC2)c1	-19%	13%	10%	-4%	x	48
Cc1cc(NC(=O)c2sccc2C)n(-c2nc3ccccc3[nH]2)n1	u	u	-27%	16µM*	u	-82*
Cc1ccc(N(CC(=O)NC2CCCC2)C(=O)CNC(=O)c2cccs2)c(C)c1	-23%	17%	17%	-18%	-12%	12
O=C(Nc1nnc(SCC(=O)N2CCCc3ccccc32)s1)c1ccc2ccccc2c1	-27%	-2%	0%	u	u	7
COC(=O)C[C@H]1c2cc(C(F)(F)F)ccc2S(=O)(=O)N1c1ccc(N(C)C)cc1	13µM*	0%	1%	10µM*	x	41
COc1cccc(C(=O)C2CCCN(C(=O)c3ccccn3)C2)c1 (stereo not drawn)	-11%	7%	5%	4%	u	0
COc1ccccc1-c1ccnc(-n2ncc(C(=O)NCc3cccc(C)n3)c2C)n1	0%[9.04 µM]	x	x	-2%	x	x
COc1cccc(C(NC(C)=O)c2nc(-c3cccs3)cs2)c1 (stereo not drawn)	-1%	0%	0%	-10%	x	23
CCOC(=O)C1(Cc2ccc(OC)cc2)CCN(C(=O)c2cc(C)on2)CC1	-26%	3%	0%	u	2%	-10
Cc1cc(C(=O)Nc2cccc(-c3nc(CNC(=O)c4cc5ccccc5[nH]4)c(C)o3)c2)c(C)o1	24%	x	x	-13%	x	x
Cc1ccc(C)c(S(=O)(=O)N2CCN(C(=O)[C@@H](NC(=O)c3ccc(F)cc3)C(C)C)CC2)c1	u	-8%	-12%	21µM*	u	-6
COc1ccnc(N2CCN(c3cccc(C(F)(F)F)c3)CC2)c1C#N	6%	0%	14%	-16%	-9%	-1
CCOc1ccc(CCNC(=O)COn2nnc3ccc(S(=O)(=O)N4CCOCC4)cc32)cc1OCC	-27%	2%	-1%	-25%	-11%	40
Cc1ccn2c(=O)c(C(=O)NCCc3ccc(S(N)(=O)=O)cc3)c(O)nc2c1	-11%	x	x	-13%	x	x
